Experimental data taken from PubChem BioAssay.
The source made the active and inactive calls. Unless noted, how the calls were made is not given here.

What was measured:
[1] = tested on: Wnt5a (protein binding on small-molecule microarray); test: small molecules binding Wnt5a protein – biophysical, small-molecule microarray, 635/667 nm fluorescence, primary screen (AID 1142); conditions: 635 nm fluorescence, higher = more signal;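 further: fluorescence read at 667 nm with signal to noise per printed feature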
[2] = ATP-based viability of Huh7 replicon cells – cell-based, CellTiter-Glo luminescence, basal, 48 h, cytotoxicity control for HCV replication inhibitor project, primary screen (AID 1143); conditions: higher = more signal, called active from +8 up or from −8 down;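 further: Huh7 hepatoma cells carrying a hepatitis C replication reporter with no stimulus; test concentration not given here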
[3] = Pseudomonas biofilm growth suppression – PAO1 strain, BacTiter-Glo luminescence, LB-PBS, primary screen (AID 1144); conditions: P. aeruginosa PAO1 biofilm, 12 h, higher = more signal
[4] = basal CRE-LacZ reporter activity in PC12 – cell-based, unstimulated, primary screen (AID 1145); conditions: no forskolin, luminescence, 4.5 h, higher = more signal, called active from +8 up or from −8 down
[5] = forskolin-driven CRE-LacZ activity in PC12 – cell-based, CRE-LacZ reporter, forskolin-stimulated, primary screen (AID 1146); conditions: luminescence, 4.5 h, higher = more signal, called active from +8 up or from −8 down;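 further: PC12 cells with 6xCRE LacZ reporter stimulated by forskolin 10 µM; beta-galactosidase reporter signal reflecting CREB driven transcription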
[6] = target: Streptavidin (Streptomyces avidinii) (UniProt P22629); test: compounds binding control protein streptavidin – biophysical, small-molecule microarray, 635/667 nm fluorescence, artefact control for SMM compound annotation, primary screen (AID 1147); conditions: higher = more signal;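 further: signal reflects streptavidin binding to arrayed compounds as a control protein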
[7] = probe aInhba binding on compound microarray – biochemical, small-molecule microarray, 635/667 nm fluorescence, primary screen (AID 1148); conditions: higher = more signal;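 further: score merges 667nm spot fluorescence with signal-to-noise for antibody binding to printed compounds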
Torsin-1A (Homo sapiens) [8] = target: Torsin-1A (Homo sapiens) (UniProt O14656); test: TOR1A wild-type binding on microarray – cell lysate, small-molecule microarray, lysate, 635/667 nm, primary screen (AID 1149); conditions: COS7 hTOR1A-WT lysate, 635 nm fluorescence, higher = more signal
Torsin-1A (Homo sapiens) [9] = target: Torsin-1A (Homo sapiens) (UniProt O14656); test: torsin A mutant lysate binding on microarrays – cell lysate, small-molecule microarray, COS7 lysate, 635/667 nm fluorescence, primary screen (AID 1150); conditions: COS7 hTOR1A mutant lysate, 635 nm fluorescence, higher = more signal;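 further: score pools 667 nm emission and signal to noise measuring lysate protein binding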
[10] = tested on: Sonic hedgehog protein (Shh); test: Sonic hedgehog microarray binding compounds – biochemical, small-molecule microarray, 635/667 nm fluorescence, primary screen (AID 1151); conditions: 635 nm fluorescence, higher = more signal;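 further: Shh protein binding to compounds spotted on small-molecule microarray slides; score combines spot fluorescence intensity with signal-to-noise across triplicate slides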
[11] = optical density shifts of acrAB sulA E. coli – strain DRC41, OD650, 48 h, E. coli filamentation inducer project, primary screen (AID 1152); conditions: higher = more signal, called active from +8 up or from −8 down;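 further: E. coli MC1000 strain DRC41 lacking acrAB efflux pump and sulA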
[12] = probe aLefty1 binding on compound microarray – biochemical, small-molecule microarray, 635/667 nm fluorescence, primary screen (AID 1153); conditions: higher = more signal;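 further: score merges spot fluorescence with signal-to-noise ratio from the scanned slide images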
[13] = plasmodial surface anion channel blockers, osmotic lysis – cell-based, P. falciparum Indochina, OD700, 1 h, primary screen (AID 1154); conditions: P. falciparum Indochina infected RBC osmotic lysis, higher = more signal, called active from +8 up or from −8 down
[14] = plasmodial surface anion channel blockers, osmotic lysis – cell-based, P. falciparum Indochina, OD700, 2 h, primary screen (AID 1155);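 further: lysis reports solute entry through the parasite surface anion channel PSAC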; conditions: P. falciparum Indochina infected erythrocytes, higher = more signal, called active from +8 up or from −8 down
[15] = changes in parasitized red cell lysis, either direction – P. falciparum Indochina, OD700, 3 h, PSAC antagonist project, primary screen (AID 1156); conditions: P. falciparum-infected erythrocytes, osmotic lysis, higher = more signal, called active from +8 up or from −8 down
[16] = plasmodial surface anion channel blockers, osmotic lysis – cell-based, P. falciparum Indochina, OD700, 18 h, primary screen (AID 1157); conditions: P. falciparum Indochina infected erythrocytes, osmotic lysis OD700, 18 h; higher = more signal, called active from +8 up or from −8 down
[17] = S6 kinase pathway phospho-S6 level changes – cell-based, A549, cytoblot, luminescence, serum-stimulated, primary screen (AID 1158); conditions: 5 h, higher = more signal;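 further: serum-stimulated A549 lung adenocarcinoma cells; signal is phosphorylated S6 detected by cytoblot immunostaining with HRP secondary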
[18] = target: NADPH oxidase 2 (Homo sapiens) (UniProt P04839); test: compounds shifting NOX2 Amplex Red fluorescence – cell-based, HEK293-NOX2, PMA-stimulated, NOX inhibitor project, primary screen (AID 1159); conditions: 45 min, higher = more signal, called active from +8 up or from −8 down; further: test concentration not given here
[19] = target: NADPH oxidase 4 (Homo sapiens) (UniProt Q9NPH5); test: compounds shifting NOX4 Amplex Red fluorescence – cell-based, HEK293-NOX4, tetracycline-induced, NOX inhibitor project, primary screen (AID 1160); conditions: HEK293-NOX4, Amplex Red H2O2 fluorescence, 45 min; higher = more signal, called active from +8 up or from −8 down
[20] = target: NADPH oxidase 5 (Homo sapiens) (UniProt Q96PH1); test: compounds shifting NOX5 Amplex Red fluorescence – cell-based, HEK293-NOX5, NOX inhibitor project, primary screen (AID 1161); conditions: HEK293-NOX5, ionomycin, 45 min, higher = more signal
Sequence of NADPH oxidase 5 (Homo sapiens) (Q96PH1 whole entry, looked up): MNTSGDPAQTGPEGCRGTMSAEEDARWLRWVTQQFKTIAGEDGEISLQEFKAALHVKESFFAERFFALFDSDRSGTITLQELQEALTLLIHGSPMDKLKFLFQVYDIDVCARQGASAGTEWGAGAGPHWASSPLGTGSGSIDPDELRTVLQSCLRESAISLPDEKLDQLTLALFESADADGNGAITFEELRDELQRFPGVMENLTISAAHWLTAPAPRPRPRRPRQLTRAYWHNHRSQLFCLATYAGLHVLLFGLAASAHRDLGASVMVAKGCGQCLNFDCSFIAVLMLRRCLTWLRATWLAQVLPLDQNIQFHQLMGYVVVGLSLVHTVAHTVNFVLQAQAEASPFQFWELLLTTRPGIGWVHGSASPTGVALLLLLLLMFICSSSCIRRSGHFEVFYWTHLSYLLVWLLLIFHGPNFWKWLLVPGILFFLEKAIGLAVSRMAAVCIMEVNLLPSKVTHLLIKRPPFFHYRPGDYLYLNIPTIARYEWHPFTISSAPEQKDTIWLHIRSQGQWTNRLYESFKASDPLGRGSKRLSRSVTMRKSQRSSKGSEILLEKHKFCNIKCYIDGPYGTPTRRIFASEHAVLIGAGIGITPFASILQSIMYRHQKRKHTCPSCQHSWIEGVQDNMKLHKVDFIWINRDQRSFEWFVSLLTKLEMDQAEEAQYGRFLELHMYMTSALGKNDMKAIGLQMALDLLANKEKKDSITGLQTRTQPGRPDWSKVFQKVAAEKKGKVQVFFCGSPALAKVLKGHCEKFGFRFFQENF

Sequence of Torsin-1A (Homo sapiens) (O14656 whole entry, looked up): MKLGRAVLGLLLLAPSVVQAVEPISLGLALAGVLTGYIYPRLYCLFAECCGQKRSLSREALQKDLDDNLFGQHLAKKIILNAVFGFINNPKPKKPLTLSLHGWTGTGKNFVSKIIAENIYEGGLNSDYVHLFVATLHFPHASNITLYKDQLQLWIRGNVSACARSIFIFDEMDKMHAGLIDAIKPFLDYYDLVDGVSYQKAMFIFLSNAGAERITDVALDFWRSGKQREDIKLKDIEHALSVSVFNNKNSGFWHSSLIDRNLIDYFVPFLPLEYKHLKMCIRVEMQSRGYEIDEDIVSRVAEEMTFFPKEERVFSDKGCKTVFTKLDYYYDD
Sequence of Streptavidin (Streptomyces avidinii) (P22629 whole entry, looked up): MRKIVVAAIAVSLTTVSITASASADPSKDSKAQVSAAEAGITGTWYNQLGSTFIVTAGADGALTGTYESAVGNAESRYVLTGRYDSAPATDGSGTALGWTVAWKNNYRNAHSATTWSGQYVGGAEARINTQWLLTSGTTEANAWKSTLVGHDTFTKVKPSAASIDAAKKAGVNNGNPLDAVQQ
Sequence of NADPH oxidase 4 (Homo sapiens) (Q9NPH5 whole entry, looked up): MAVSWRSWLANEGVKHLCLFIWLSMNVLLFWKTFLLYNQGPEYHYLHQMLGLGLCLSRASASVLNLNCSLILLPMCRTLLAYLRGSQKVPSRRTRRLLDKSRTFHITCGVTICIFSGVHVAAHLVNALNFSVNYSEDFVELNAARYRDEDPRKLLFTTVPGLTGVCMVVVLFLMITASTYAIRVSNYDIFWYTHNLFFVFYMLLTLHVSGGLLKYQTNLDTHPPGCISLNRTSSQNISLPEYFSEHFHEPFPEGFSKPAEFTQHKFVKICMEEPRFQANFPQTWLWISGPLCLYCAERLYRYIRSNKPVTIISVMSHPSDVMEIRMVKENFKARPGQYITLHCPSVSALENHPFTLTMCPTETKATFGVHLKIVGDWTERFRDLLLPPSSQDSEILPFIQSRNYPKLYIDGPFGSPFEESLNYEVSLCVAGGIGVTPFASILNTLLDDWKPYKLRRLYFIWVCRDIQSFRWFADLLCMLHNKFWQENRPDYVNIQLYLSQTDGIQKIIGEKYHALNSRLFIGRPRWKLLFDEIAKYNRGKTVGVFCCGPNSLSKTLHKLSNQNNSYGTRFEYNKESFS
Sequence of NADPH oxidase 2 (Homo sapiens) (P04839 whole entry, looked up): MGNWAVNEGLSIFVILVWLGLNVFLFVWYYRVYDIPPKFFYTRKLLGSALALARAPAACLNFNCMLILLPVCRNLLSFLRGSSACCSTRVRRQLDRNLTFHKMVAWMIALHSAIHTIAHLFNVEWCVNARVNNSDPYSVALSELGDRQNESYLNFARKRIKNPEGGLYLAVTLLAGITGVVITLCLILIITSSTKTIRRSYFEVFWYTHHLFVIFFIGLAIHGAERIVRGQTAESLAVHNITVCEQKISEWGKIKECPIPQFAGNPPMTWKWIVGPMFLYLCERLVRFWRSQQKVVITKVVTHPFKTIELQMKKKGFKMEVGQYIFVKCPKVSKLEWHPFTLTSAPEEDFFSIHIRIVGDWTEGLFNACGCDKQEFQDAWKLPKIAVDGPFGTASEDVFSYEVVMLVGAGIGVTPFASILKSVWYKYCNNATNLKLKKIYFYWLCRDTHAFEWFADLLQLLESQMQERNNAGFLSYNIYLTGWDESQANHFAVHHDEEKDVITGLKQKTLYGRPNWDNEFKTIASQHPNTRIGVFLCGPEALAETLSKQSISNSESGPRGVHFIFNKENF

SMILES	composite z-score [1]	z-score [2]	z-score [3]	z-score [4]	z-score [5]	composite z-score [6]	composite z-score [7]	composite z-score (Torsin-1A (Homo sapiens) [8])	composite z-score (Torsin-1A (Homo sapiens) [9])	composite z-score [10]	z-score [11]	composite z-score [12]	z-score [13]	z-score [14]	z-score [15]	z-score [16]	z-score [17]	z-score [18]	z-score [19]	z-score [20]
COCC(=C=CC[C@@H](O)c1ccccc1OCCO)C[C@@H](O)c1ccccn1	0.088	-0.202 (inactive)	1.2 (inactive)	1.99 (inactive)	-0.465 (inactive)	-0.0795	0.0737	0.162	0.679	1.89	-0.197 (inactive)	0.235	8.59 (active)	0.801 (inactive)	0.502 (inactive)	0.577 (inactive)	-0.456	-0.459 (inactive)	-1.04 (inactive)	-1.31
CC1(C)[C@@H]2CC(C(O)C3C=CC4C(=O)N(c5ccccc5)C(=O)C4N3Nc3ccccc3F)=C[C@@H]1C2 (stereo not given in full)	0.512	-2.69 (inactive)	-1.31 (inactive)	-0.826 (inactive)	-0.7 (inactive)	0.5	0.0291	0.233	0.541	0.625	0.446 (inactive)	0.43	1.83 (inactive)	0.194 (inactive)	-1.57 (inactive)	-0.786 (inactive)	0.586	0.318 (inactive)	0.0669 (inactive)	-0.156
C=C[C@@H](O)[C@H]1CC(c2ccccc2)=NO1	-0.184	0.0011 (inactive)	0.15 (inactive)	1.03 (inactive)	0.167 (inactive)	0.174	-0.183	0.154	0.334	-0.18	1.07 (inactive)	0.0557	16 (active)	1.82 (inactive)	-0.112 (inactive)	0.477 (inactive)	-0.194	-0.671 (inactive)	-0.0807 (inactive)	0.344
C=C(C)[C@@H]1CC=C(C(O)C2C=CC3C(=O)N(C4CCCCC4)C(=O)C3N2Nc2ccc(OC)cc2)CC1 (stereo not given in full)	0.187	-1.7 (inactive)	-0.645 (inactive)	0.369 (inactive)	-0.317 (inactive)	1.12	-0.0521	-0.0445	0.6	0.966	-0.441 (inactive)	0.203	1.75 (inactive)	0.415 (inactive)	0.604 (inactive)	0.56 (inactive)	-0.14	0.191 (inactive)	-1.34 (inactive)	-2.14
O=C1O[C@@H](c2ccccc2)[C@@H](c2ccccc2)N2[C@@H](c3ccc(O)cc3)[C@]3(C(=O)Nc4ccc(C#CC5=CCCCC5)cc43)[C@@H](C(=O)Nc3nc4ccccc4s3)[C@H]12	0.61	-1.77 (inactive)	-1.05 (inactive)	-1.02 (inactive)	-1.09 (inactive)	1.26	1.37	0.828	0.221	1.59	0.542 (inactive)	1.53	0.0488 (inactive)	1.36 (inactive)	2.66 (inactive)	1.6 (inactive)	-0.227	1.35 (inactive)	0.617 (inactive)	-0.146
CC(C)(C)OC(=O)CC[C@@]1(C(=O)N2CCCCC2)N=C(c2ccc(OCCCO)cc2)O[C@@H]1c1ccccc1CN=[N+]=[N-]	0.34	-1.95 (inactive)	0.37 (inactive)	0.414 (inactive)	-0.284 (inactive)	1.07	0.248	1.1	1.22	-0.226	0.502 (inactive)	0.549	29.6 (active)	25 (active)	1.03 (inactive)	4.6 (inactive)	-0.243	-0.601 (inactive)	1.13 (inactive)	1.22
CCCCC(CC)C(O)C1C=CC2C(=O)NC(=O)C2N1Nc1ccccn1 (stereo not given)	-0.129	0.683 (inactive)	-1.03 (inactive)	-0.322 (inactive)	-0.634 (inactive)	0.91	-0.0405	0.312	0.624	-0.0493	-0.757 (inactive)	-0.0754	1.68 (inactive)	0.648 (inactive)	0.186 (inactive)	0.408 (inactive)	-0.606	0.201 (inactive)	-3.35 (inactive)	-2.14
CO[C@H]1O[C@H](CO)[C@@H](OC(=O)c2ccc(Br)cc2)[C@@H]2OC(=O)[C@H](Cc3cccc(Br)c3)C/C=C/C[C@@H](Cc3cccc(Br)c3)C(=O)O[C@@H]12	0.422	-1.62 (inactive)	-0.0682 (inactive)	0.212 (inactive)	0.122 (inactive)	0.578	-0.0695	-0.103	0.442	0.707	-0.681 (inactive)	0.415	1.56 (inactive)	0.624 (inactive)	-0.778 (inactive)	0.484 (inactive)	-0.0043	-0.129 (inactive)	0.211 (inactive)	0.875
[N-]=[N+]=NCc1ccccc1[C@H]1OC(c2ccc(OCCCO)cc2)=N[C@@]1(Cc1ccccc1)C(N)=O	0.765	-1.18 (inactive)	-0.293 (inactive)	0.479 (inactive)	-1.43 (inactive)	2.31	0.278	0.217	0.65	-1.13	0.0183 (inactive)	0.174	25.2 (active)	15.2 (active)	1.79 (inactive)	2.75 (inactive)	0.534	-0.17 (inactive)	1.21 (inactive)	1.2
